Data: PubChem BioAssay (NCI)
Values joined by “and” are separate entries in the source; they are usually repeats but may differ in a detail not shown here. Equal entries are not always repeated. About 79,000 compounds went through this panel and 15% of them were active in at least one assay; those are over-represented in the sample as a whole. Rule as the data show it: active = growth inhibition above about 70%; inactive = the rest.

How the values were obtained:
[1] = NCI Yeast Anticancer Drug Screen. Data for the rad50 strain (AID 155);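 also: 0% = growth of vehicle-only cultures of the same strain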; settings: S. cerevisiae rad50 strain growth inhibition, stronger effect = higher value; at 50.0 µM unless noted
Procedure, shortened: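 Inhibition values express reduced yeast growth in compound-treated cultures relative to vehicle-treated controls.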

[2] = NCI Yeast Anticancer Drug Screen. Data for the mec2-1 strain (AID 157); settings: S. cerevisiae mec2-1 strain, stronger effect = higher value; at 50.0 µM unless noted
Procedure, shortened: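 Growth inhibition is read against vehicle-treated controls after compound exposure of the mec2-1 yeast strain, which is defective in DNA damage repair or cell cycle control.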

[3] = NCI Yeast Anticancer Drug Screen. Data for the sgs1 mgt1 strain (AID 161);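 also: 0% = growth of cultures given vehicle only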; settings: S. cerevisiae sgs1 mgt1 strain, stronger effect = higher value; at 50.0 µM unless noted
Procedure, shortened: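 Yeast cells carrying a defined DNA-repair defect were exposed to test compounds. Growth inhibition was measured relative to vehicle-treated controls.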

[4] = NCI Yeast Anticancer Drug Screen. Data for the cln2 rad14 strain (AID 165);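 also: 0% = growth equal to vehicle treated cultures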; settings: S. cerevisiae cln2 rad14 strain, stronger effect = higher value; at 50.0 µM unless noted
Procedure, shortened: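 Growth inhibition, relative to vehicle-treated controls, is the read-out. The test organism is a yeast strain with defined genetic alterations, cln2 rad14.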

[5] = NCI Yeast Anticancer Drug Screen. Data for the bub3 strain (AID 167); settings: S. cerevisiae bub3 mutant strain, stronger effect = higher value; at 50.0 µM unless noted
Procedure, shortened: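 Steps: expose the mutant yeast strain to compound; grow alongside vehicle-treated cultures; measure growth; express inhibition against the vehicle cultures.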

[6] = NCI Yeast Anticancer Drug Screen. Data for the mlh1 rad18 strain (AID 175); settings: S. cerevisiae mlh1 rad18 strain growth inhibition, stronger effect = higher value; at 50.0 µM unless noted
Procedure, shortened: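 Cells of a genetically altered yeast strain, deficient in DNA damage repair, were treated with compound. Their growth was then compared with that of vehicle-treated cultures to give inhibition.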

Measured: growth inhibition

Cn1c2cccc3nnc4cccc(c4c32)n1C
inactive: [1] -37.1% | [2] -9.3% | [3] -4.9% | [4] 4.2% | [5] -6.65% | [6] -11.8%

O=c1c(O)c(-c2cc(O)c(O)c(O)c2)oc2cc(O)cc(O)c12
inactive: [1] 13.7% | [2] -21.1% | [3] 7.55% | [4] 1.1% | [5] 14.5% | [6] -8.55%

O=c1cc2ccccc2nn1-c1ccccc1Cl
inactive: [1] 26.1% | [2] 6.4% | [3] 37.6% | [4] 36.5% | [5] 25.3% | [6] 34.5%

CC1CN(S(=O)(=O)c2ccccc2)CCN1S(=O)(=O)c1ccccc1 (stereo not given)
inactive: [1] -9.65% | [2] -4.3% | [3] -8.35% | [4] -8.45% | [5] 1.5% | [6] -0.55%

CC(C)N(CC(C)(C)O)C(=O)c1ccccc1
inactive: [1] -5.35% | [2] 11.7% | [3] 17.1% | [4] 6.1% | [5] -14.7% | [6] -8.4%

O=C1/C(=C\C=C\c2ccccc2)CCCC/C1=C\C=C\c1ccccc1
inactive: [1] 11.3% | [2] -0.35% | [3] -0.95% | [4] 5.95% | [5] -1.4% | [6] 8.35%

Cc1nn(C)c(N)c1C#N
inactive: [1] -15.9% and 8% | [2] -11.7% and 5.95% | [3] -24.6% and 3.6% | [4] 0.3% and 26.9% | [5] -8.45% and -6.5% | [6] -18.2% and -7.45%

O=COCCCOCCCOc1ccccc1
inactive: [1] 14.3% | [2] -11.8% | [3] -9.35% | [4] -37.4% | [5] -5.6% | [6] 28.4%

CC1Nc2ccccc2C1C (stereo not given)
inactive: [1] -35.2% | [2] -49% | [3] -62.1% | [4] 7.05% | [5] -59.6% | [6] -12.5%

O=C(N=C(Oc1ccccc1)Oc1ccccc1)N=C(Oc1ccccc1)Oc1ccccc1
inactive: [1] 19.9% | [2] 9.15% | [3] 8.4% | [4] 20.3% | [5] 9.15% | [6] 36%

COc1cc(C2c3cc4c(cc3OC3(O)CCCC23)OCO4)cc(OC)c1OC (stereo not given)
inactive: [1] -0.85% | [2] 3.55% | [3] 2.45% | [4] -25.1% | [5] 3.15% | [6] -2.25%

O=c1c2ccccc2[nH]c(=S)n1C1CCCC1
inactive: [1] -7.85% | [2] -6.55% | [3] 15.1% | [4] -19.9% | [5] 39.4% | [6] -2.15%

CCOC(=O)C/C(=N\NC(=O)c1ccccc1O)C(=O)OCC
inactive: [1] 5.8% | [2] 1.95% | [3] 5.85% | [4] 0.9% | [5] 3.3% | [6] 29.9%

O=c1c2cccnc2nc2ccc3c[nH][nH]c3c12
inactive: [1] -23.8% | [2] -24.6% | [3] -0.55% | [4] -14.6% | [5] -18.3% | [6] 8.65%

CSC1N=CNc2c1sc(=S)n2-c1ccccc1 (stereo not given)
inactive: [1] -20.8% | [2] 7.75% | [3] 15.9% | [4] -3.9% | [5] -2.85% | [6] -1.85%

Cc1cc(C)c(CC(=O)c2ccccc2)c(C)c1
inactive: [1] 0% | [2] -9.5% | [3] -1.9% | [4] -32% | [5] 0.95% | [6] -5%

O=Cc1ccc(OC(=O)Nc2ccc([N+](=O)[O-])cc2)cc1
inactive: [1] 2.65% | [2] 45% | [3] 33.4% | [4] -2.7% | [5] 46.6% | [6] 47.4%

COc1ccc(C(N2CCNCC2)N2CCNCC2)cc1
inactive: [1] 13.7% | [2] 6.3% | [3] 19.6% | [4] -30.1% | [5] -3.5% | [6] 48.3%

O=c1[nH]cnc2c1ccc1[nH]ncc12
inactive: [1] 9.45% | [2] 0.2% | [3] -3.35% | [4] -42.2% | [5] -1.05% | [6] 5.4%

O=c1[nH]c(=O)c2nc3c(=O)[nH]c(=O)[nH]c3nc2[nH]1
inactive: [1] -14.2% | [2] -21.1% | [3] 0.95% | [4] -5.95% | [5] 2.65% | [6] -27.1%

Nc1ccccc1SC1CC(=O)N(c2ccc3c(c2)OCO3)C1=O (stereo not given)
inactive: [1] 6.55% | [2] 8.85% | [3] 20.4% | [4] 16.4% | [5] 8.35% | [6] 16.3%

O=C(OC1CCCCCCC1OC(=O)c1ccc([N+](=O)[O-])cc1)c1ccc([N+](=O)[O-])cc1 (stereo not given)
inactive: [1] 7.05% | [2] 1.85% | [3] 6.4% | [4] 11.8% | [5] -4.8% | [6] 1.7%

Cc1cc2nncn2c2ccccc12
inactive: [1] 9.15% | [2] -3.55% | [3] -2.9% | [4] -12.3% | [5] 1.2% | [6] 11.2%

Cc1cccc(NC(=O)N(C(C)C)C(C)C)c1
inactive: [1] -16.4% | [2] -38.2% | [3] -3.55% | [4] 2.8% | [5] 5.8% | [6] -27.6%

Cc1nc(CO)c(-c2ccc([N+](=O)[O-])cc2)o1
inactive: [1] 0.4% | [2] -4% | [3] -8.75% | [4] -20.4% | [5] -13.1% | [6] -1.5%

CN(C)C(=O)OC(Cn1cncn1)(Cn1cncn1)c1ccc(Cl)cc1Cl
inactive: [1] -29.8% | [2] 13% | [3] 7.5% | [4] -10.8% | [5] 5.1% | [6] -16.8%

Nc1ccc2ncc(Nc3ccc(F)cc3)nc2c1
inactive: [1] 37.7% | [2] -22.6% | [3] 25.1% | [4] 23.4% | [5] 17.8% | [6] 15.6%

Cc1nc(-c2ccc(N=Cc3ccc(N4CCC5(CCCCC5)CC4)cc3)cc2)cs1
inactive: [1] 25% | [2] -2.05% | [3] 15.7% | [4] 18.6% | [5] 6.1% | [6] -3%

Nc1ccccc1SC(CC(=O)c1ccc(-c2ccccc2)cc1)c1ccco1 (stereo not given)
inactive: [1] -18.4% | [2] -30.6% | [3] 17% | [4] -9.2% | [5] -7.6% | [6] -31.7%

C/C(CCc1ccccc1)=N\NC(N)=S
inactive: [1] 7.1% | [2] 0.95% | [3] 9.55% | [4] -35.1% | [5] -5.5% | [6] 10.3%

O=C1OC(=O)C2C(Cl)C(Cl)C12 (stereo not given)
inactive: [1] -5.1% | [2] -7.2% | [3] 2.7% | [4] -37.6% | [5] -15.8% | [6] 3.4%

CCN(CCOC)C(C)=O
inactive: [1] 2.15% | [2] 2.25% | [3] 17.6% | [4] -1.75% | [5] -0.45% | [6] -3.05%

O=[N+]([O-])c1ccc(CS(=O)Cc2ccccc2)cc1 (stereo not given)
inactive: [1] 10.9% | [2] -18.6% | [3] 1.35% | [4] 0.05% | [5] 6.75% | [6] 31.7%

CC(N)(CC(O)(C(F)(F)Cl)C(F)(F)Cl)C(=O)O (stereo not given)
inactive: [1] -48.1% | [2] -37.7% | [3] -33.4% | [4] -9.25% | [5] -13.7% | [6] -28.8%

CCCCCO.CCCCCO.CCCCCO.CCCCCO.[Ti]
inactive: [1] 3.45% | [2] -33% | [3] -3.3% | [4] 8.55% | [5] -20% | [6] -1.65%

COc1ccc(-c2oc(=O)c3ccccc3c2-c2ccccc2)cc1
inactive: [1] 7.25% | [2] 4.65% | [3] 5.35% | [4] 9.4% | [5] 2.6% | [6] 6.4%

COC(=O)CCn1cnc2c(SC)ncnc21
inactive: [1] -27.2% | [2] 16.2% | [3] -44% | [4] 21.5% | [5] 19.2% | [6] -12.7%

CCOC(=O)CNC(=O)C(CCC(=O)N(C)O)NC(=O)CCC(N)C(=O)O (stereo not given)
inactive: [1] -20.1% | [2] -5.5% | [3] -0.8% | [4] -0.05% | [5] 4.25% | [6] -35.5%

NC(N)=N/N=C(/c1ccccc1)c1ccc(O)cc1O
inactive: [1] 20.2% | [2] -15.7% | [3] -8.5% | [4] 9.7% | [5] -48.6% | [6] 14.5%

COC1CCC(=O)N1CN(C(C)=O)c1ccc(C)cc1 (stereo not given)
inactive: [1] 10.4% | [2] 9.1% | [3] -25.2% | [4] 28.4% | [5] 3.75% | [6] -28.1%
